For the experiment, the system named is Plasmodium falciparum NF54 stage V gametocytes. Description: viability index relative to DMSO control (fraction); higher = less gametocyte killing. To be noted: 2.5 µM, library set: Broad Institute DOS, incubation time: 72 h. The protocol:
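Broad DOS informer set and blood-stage-active DOS compounds screened in duplicate at 2.5 µM against P. falciparum NF54 stage V gametocytes with the serum-free one-step SaLSSA (1536-well): 72 h at 37 °C under low oxygen, then saponin lysis and MitoTracker Red CMXRos staining, with high-content imaging. Viability index = viable-object count divided by the plate mean of DMSO wells (0 = killed, about 1 = inactive).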

± gives the uncertainty stated by the source. In all, about 9,900 compounds were measured (“viability index relative to DMSO control”: median about 1, lowest 2% from about 0.85 on). The full list was thinned out, with the lowest values kept by preference.

`O=C(Nc1cc(F)ccc1F)N1CCCCN2[C@H](CO)[C@H](c3ccc(C4=CCCCC4)cc3)[C@@H]2C1` showed a viability index of 0.935 ± 0.14.

Molecule `O=C(Nc1cc(F)ccc1F)N1CCCCN2[C@@H](CO)[C@@H](c3ccc(C4=CCCCC4)cc3)[C@@H]2C1` registered a viability index of 0.818 ± 0.063.

In turn, `COc1ccc(S(=O)(=O)N(C)C[C@H]2OCCCC[C@@H](C)Oc3ccc(NC(=O)Cc4ccccc4)cc3C(=O)N([C@@H](C)CO)C[C@H]2C)cc1` gave a viability index of 0.773 ± 0.061.

With `C[C@H](CO)N1C[C@H](C)[C@@H](CN(C)C(=O)Nc2ccccc2F)Oc2cc(Br)ccc2S1(=O)=O`, the viability index turned out to be 1.01 ± 0.02.

In turn, `CC(C)C#Cc1ccc([C@@H]2[C@@H](CO)N(C(=O)c3cccc(F)c3)[C@H]2C#N)cc1` showed a viability index of 1.17 ± 0.073.

Turning to `C[C@H]1CN([C@@H](C)CO)C(=O)c2ccccc2-c2ccccc2CO[C@@H]1CN(C)C(=O)[C@@H]1CCCN1C`, the viability index was determined as 0.946 ± 0.043.

With `O=C(Nc1ccccc1F)N1CCCCN2[C@@H](CO)[C@@H](c3ccc(/C=C/c4ccccc4)cc3)[C@@H]2C1`, the viability index was 0.8892 ± 0.0057.

In turn, `COc1cccc(-c2ccc([C@H]3[C@H]4CNC[C@@H]3N4CC3CCCCC3)cc2)c1` registered a viability index of 0.963 ± 0.029.

As to `CC(C)NC(=O)Nc1cccc2c1O[C@@H](CN(C)C(=O)Nc1ccccc1)[C@@H](C)CN([C@H](C)CO)C2=O`, the viability index worked out at 1.1 ± 0.11.

Molecule `Cc1ccc(S(=O)(=O)Nc2cccc3c2O[C@H](CN(C)C(=O)Nc2ccc(C(F)(F)F)cc2)[C@H](C)CN([C@H](C)CO)C3=O)cc1` had a viability index of 1.07 ± 0.04.

`C[C@@H]1C/C=C/C[C@@H](c2ccccc2)NC(=O)[C@H](C)N(C)C(=O)c2ccccc2O1.C[C@@H]1C/C=C\C[C@@H](c2ccccc2)NC(=O)[C@H](C)N(C)C(=O)c2ccccc2O1` yielded a viability index of 1 ± 0.069.

Turning to `O=C(C1CCOCC1)N1[C@H](CO)[C@@H](c2ccccc2)C12CN(Cc1cccc(Cl)c1)C2`, the viability index amounted to 1.1 ± 0.062.

Molecule `Cc1nn(C)cc1NC(=O)C[C@@H]1CC[C@@H]2[C@H](COc3ccc(NC(=O)c4cccc(F)c4)cc3C(=O)N2C)O1` had a viability index of 1.15 ± 0.11.

In the case of `Cc1ccc(S(=O)(=O)N2CC[C@@H]3[C@@H](CO)Nc4ccc(-c5cccc(C(=O)N(C)C)c5)cc4[C@@H]32)cc1`, the viability index was determined as 0.837 ± 0.012.

Regarding `CC(C)(C)[S@](=O)N1Cc2cc(C(=O)NCc3ccccn3)nc(-c3cccc(-c4ccccc4F)c3)c2[C@@H]1CCO`, the viability index was found to be 0.955 ± 0.08.

`CC(C)(C)[S@@](=O)N1Cc2cc(C(=O)NCc3ccccc3F)nc(-c3cccc(-c4cncnc4)c3)c2[C@H]1CCO` yielded a viability index of 0.801 ± 0.1.

In turn, `Cc1ccccc1-c1ccc([C@H]2[C@H]3CN(S(C)(=O)=O)CC(=O)N3[C@H]2CO)cc1` had a viability index of 0.975 ± 0.047.

Regarding `O=C(Cc1cccnc1)N1CC(=O)N2[C@@H](CO)[C@H](c3ccc(/C=C/c4ccccc4)cc3)[C@@H]2C1`, the viability index worked out at 1.015 ± 0.0057.

The molecule `N#C[C@@H]1[C@H](c2ccccc2-c2cccc(F)c2)[C@H](CO)N1C(=O)CN1CCOCC1` yielded a viability index of 1.15 ± 0.068.

Consider `COc1ccc2c3c([C@H](CO)N(C[C@]33CCN(CC3)C(=O)c3ccc4OCOc4c3)C(=O)Nc3ccc(F)cc3)n(C)c2c1`, for which the viability index came out at 0.846 ± 0.055.

On to `CC(C)NC(=O)Nc1ccc2c(c1)C(=O)N(C)[C@@H]1CC[C@H](CC(=O)NCc3ccc(F)cc3)O[C@@H]1CO2`, for which the viability index stood at 1.11 ± 0.047.

Turning to `N#C[C@H]1[C@@H](c2ccccc2)[C@@H](CO)N1C(=O)c1ccc2c(c1)OCO2`, the viability index is 1.08 ± 0.022.

`C[C@@H]1CN([C@H](C)CO)C(=O)c2cc(NS(=O)(=O)c3ccccc3)ccc2O[C@@H](C)CCCCO[C@@H]1CN(C)C(=O)C1CCCCC1` yielded a viability index of 1.01 ± 0.13.

In turn, `O=C(c1ccc(F)cc1)N1C[C@@H]2N[C@H](C1)[C@H]2c1ccc(-c2cccnc2)cc1` registered a viability index of 1.08 ± 0.12.

In turn, `CCCC(=O)N1C[C@@]2(C1)CN([C@@H](CO)c1c2c2ccc(OC)cc2n1C)C(=O)Nc1cccc(F)c1` registered a viability index of 0.997 ± 0.13.

Turning to `COCC(=O)NC[C@@H]1[C@H](c2ccccc2)[C@H](CO)N1C(=O)c1ccccc1`, the viability index is 0.986 ± 0.17.

Take `COc1ccc2c3c([C@@H](CO)N(C[C@]33CN(C3)C(=O)c3cccc(F)c3)C(=O)c3cccc(F)c3)n(C)c2c1`: the viability index is 0.848 ± 0.02.

`C/C=C/c1ccc([C@H]2[C@@H](CO)N(C(=O)C3CC3)[C@H]2CNC(=O)NC(C)C)cc1` showed a viability index of 0.989 ± 0.018.

`C/C=C/c1ccc([C@H]2[C@H](CO)N(S(C)(=O)=O)[C@H]2CNCC2CCC2)cc1` displayed a viability index of 0.688 ± 0.08.

Take `COc1ccc(-c2ccc3c(c2)[C@@H]2[C@@H](CCN2C(=O)c2cccc(F)c2)[C@@H](CO)N3)cc1`: the viability index stood at 0.996 ± 0.08.

`CN(C)C(=O)c1ccc(-c2ccc([C@H]3[C@@H]4CN(Cc5ccccc5Cl)C[C@H]3N4)cc2)cc1` displayed a viability index of 0.846 ± 0.021.

In the case of `COc1ccc(NC(=O)N(C)C[C@H]2Oc3c(NC(=O)CCCCCC(=O)Nc4ccccc4N)cccc3C(=O)N([C@@H](C)CO)C[C@H]2C)cc1`, the viability index was determined as 0.645 ± 0.046.

With `COc1ccc2c3c([nH]c2c1)[C@H](CO)N(C[C@]31CCN(CC1)C(=O)Nc1ccc(F)cc1F)C(C)=O`, the viability index was determined as 0.748 ± 0.035.

For `O=C(Nc1cccc(Cl)c1)N1C[C@H]2[C@@H](c3ccccc31)[C@@H](CO)N2Cc1cccnc1`, the viability index was 1.06 ± 0.092.

The molecule `CN1C(=O)c2cc(NC(=O)c3cnccn3)ccc2OC[C@H]2O[C@H](CC(=O)NCC3CCCCC3)CC[C@@H]21` yielded a viability index of 0.959 ± 0.028.

`COc1ccc(S(=O)(=O)N(C)C[C@@H]2OCCCC[C@H](C)Oc3ccc(NC(=O)Cc4ccccc4)cc3C(=O)N([C@@H](C)CO)C[C@H]2C)cc1` returned a viability index of 0.911 ± 0.17.
